Measurements taken from the supplement of paper PMC12669032.
Values without a mark were called inactive.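 The calls were made as follows: active = AUC reduced over 20% with Padj below 0.05 in at least 2 of 3 replicates; inactive = otherwise.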

Tests used:
Assay in all cases: growth AUC relative to DMSO control (median of replicates) (fraction); higher = more growth (less inhibition), active = hit call of the paper
Conditions in all cases: 20 µM; 24 h
Akkermansia muciniphila = system: Akkermansia muciniphila
Procedure, shortened: (§1)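 In round-bottom 96-well plates sealed with pierced gas-permeable seals, gut bacterial monocultures in mGAM were grown anaerobically at 37 °C from OD600 0.05 with 20 µM compound (1% DMSO). OD600 readings were taken hourly for 24 h, and the minimum OD was set to 0. Area under the growth curve was then normalised to the plate median of solvent-only wells, or to row and column medians on the industrial chemical plate. The value given is the median of three biological replicates grown on separate days.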

Bacteroides caccae = system: Bacteroides caccae
Procedure, shortened: as §1

Bacteroides clarus = system: Bacteroides clarus
Procedure, shortened: as §1

Bacteroides dorei = system: Bacteroides dorei
Procedure, shortened: as §1

Bacteroides stercoris = system: Bacteroides stercoris
Procedure, shortened: as §1

[1] = system: Bacteroides thetaiotaomicron
Procedure, shortened: as §1

Bacteroides uniformis = system: Bacteroides uniformis
Procedure, shortened: as §1

[2] = system: Bifidobacterium longum subsp. longum
Procedure, shortened: as §1

Clostridium difficile = system: Clostridium difficile
Procedure, shortened: as §1

Collinsella aerofaciens = system: Collinsella aerofaciens
Procedure, shortened: as §1

Coprococcus comes = system: Coprococcus comes
Procedure, shortened: as §1

Escherichia coli ED1a = system: Escherichia coli ED1a
Procedure, shortened: as §1

Escherichia coli IAI1 = system: Escherichia coli IAI1
Procedure, shortened: as §1

Eubacterium rectale = system: Eubacterium rectale
Procedure, shortened: as §1

[3] = system: Fusobacterium nucleatum subsp. animalis
Procedure, shortened: as §1

Lactobacillus gasseri = system: Lactobacillus gasseri
Procedure, shortened: as §1

Lactobacillus paracasei = system: Lactobacillus paracasei
Procedure, shortened: as §1

Odoribacter splanchnicus = system: Odoribacter splanchnicus
Procedure, shortened: as §1

[4] = system: Parabacteroides distasonis
Procedure, shortened: as §1

Parabacteroides merdae = system: Parabacteroides merdae
Procedure, shortened: as §1

| SMILES | growth AUC (Akkermansia muciniphila) | growth AUC (Bacteroides caccae) | growth AUC (Bacteroides clarus) | growth AUC (Bacteroides dorei) | growth AUC (Bacteroides stercoris) | growth AUC [1] | growth AUC (Bacteroides uniformis) | growth AUC [2] | growth AUC (Clostridium difficile) | growth AUC (Collinsella aerofaciens) | growth AUC (Coprococcus comes) | growth AUC (Escherichia coli ED1a) | growth AUC (Escherichia coli IAI1) | growth AUC (Eubacterium rectale) | growth AUC [3] | growth AUC (Lactobacillus gasseri) | growth AUC (Lactobacillus paracasei) | growth AUC (Odoribacter splanchnicus) | growth AUC [4] | growth AUC (Parabacteroides merdae) |
| --- | --- | --- | --- | --- | --- | --- | --- | --- | --- | --- | --- | --- | --- | --- | --- | --- | --- | --- | --- | --- |
| COP(=O)(OC)O/C(=C\Cl)c1ccc(Cl)cc1Cl | 1.11 | 0.975 | 1.02 | 1.03 | 1.02 | 0.969 | 1.01 | 1.02 | 0.97 | 0.997 | 1.06 | 1.01 | 1 | 1.09 | 1.09 | 0.97 | 1.02 | 1.02 | 0.957 | 1.01 |
| O=C(O)c1cc(Cl)ccc1Cl | 0.97 | 0.998 | 0.989 | 0.961 | 0.89 | 1 | 1.03 | 1.17 | 1.02 | 0.952 | 0.994 | 0.97 | 0.984 | 1.02 | 0.994 | 0.869 | 0.934 | 1.08 | 0.978 | 0.96 |
| Cl.NC1=NCCN1Cc1ccc(Cl)nc1 | 1.03 | 1.03 | 1.02 | 0.975 | 1.14 | 1.04 | 1.01 | 1.02 | 1.06 | 1.03 | 1.13 | 1.04 | 1.03 | 0.945 | 1.06 | 1.02 | 1.06 | 0.507 (active) | 1.02 | 1.05 |
| CNC(=O)Oc1cc(C)c(S(C)(=O)=O)c(C)c1 | 0.967 | 1.02 | 0.963 | 0.995 | 0.995 | 0.97 | 0.97 | 0.985 | 0.998 | 1.01 | 0.98 | 0.981 | 0.963 | 0.971 | 1.05 | 0.999 | 1.02 | 1.01 | 1.05 | 1.02 |
| CNC(=O)CSP(=O)(OC)OC | 1.07 | 1.03 | 1.02 | 1.03 | 1.04 | 0.997 | 1.01 | 1.06 | 1.03 | 1.03 | 1.04 | 1.01 | 1.03 | 1.01 | 1.04 | 1.06 | 1.05 | 1.05 | 1.02 | 1.01 |
| CCCCC(O)(Cn1cncn1)c1ccc(Cl)cc1Cl (stereo not given) | 0.965 | 0.944 | 0.96 | 0.97 | 1.22 | 0.92 | 0.971 | 1.02 | 0.92 | 1 | 0.946 | 0.987 | 0.996 | 0.783 (active) | 1.04 | 0.952 | 0.936 | 0.894 | 1.01 | 0.931 |
| O=S(=O)(Oc1ccc(Cl)cc1)c1ccc(Cl)cc1 | 1.09 | 0.97 | 0.998 | 0.812 | 0.973 | 0.972 | 0.995 | 1.02 | 1.01 | 0.961 | 1.01 | 0.971 | 1 | 1.08 | 1.09 | 0.84 | 0.926 | 0.983 | 0.761 (active) | 0.945 |
| O=C(NC(=O)c1c(F)cccc1F)Nc1ccc(CO/N=C(\c2ccc(Cl)cc2)C2CC2)cc1 | 1.02 | 0.994 | 0.955 | 1.01 | 0.981 | 0.996 | 0.983 | 0.959 | 0.983 | 0.963 | 0.988 | 1 | 0.986 | 0.952 | 0.997 | 0.963 | 0.962 | 1.01 | 1.04 | 0.975 |
| CO/N=C(/C(=O)OC)c1ccccc1CO/N=C(\C)c1cccc(C(F)(F)F)c1 | 0.96 | 0.937 | 0.897 | 1.02 | 0.993 | 0.956 | 0.994 | 0.975 | 1.09 | 0.993 | 0.976 | 0.978 | 0.985 | 0.973 | 0.953 | 1.1 | 0.831 | 1.01 | 0.887 | 0.901 |
| CC1(C)C(C=C(Cl)Cl)C1C(=O)OC(C#N)c1cccc(Oc2ccccc2)c1 (mixture of isomers) | 1.14 | 0.963 | 1 | 0.996 | 1.11 | 0.981 | 1.01 | 0.984 | 1.04 | 0.966 | 1 | 1.01 | 0.987 | 1.02 | 1.04 | 0.865 | 1.02 | 1.03 | 0.982 | 0.984 |
| O=c1oc2ccccc2c(O)c1C1CC(c2ccc(OCc3ccc(C(F)(F)F)cc3)cc2)Cc2ccccc21 (mixture of isomers) | 0.908 | 0.919 | 0.548 (active) | 1.02 | 0.176 (active) | 0.97 | 0.989 | 0.525 (active) | 0.0158 (active) | 0.788 (active) | 0.858 | 1.03 | 1.04 | 0.431 (active) | 1.02 | 0.484 (active) | 0.631 (active) | 0.989 | 0.031 (active) | 0.251 (active) |
| CN(C)C(CSS(=O)(=O)c1ccccc1)CSS(=O)(=O)c1ccccc1 | 1.14 | 0.966 | 0.999 | 1.01 | 1.01 | 1.06 | 1.06 | 1.02 | 0.901 | 0.938 | 1.03 | 0.97 | 1.01 | 1.53 | 0.932 | 0.85 | 0.95 | 0.98 | 0.95 | 0.992 |
| C=CCN(CC=C)C(=O)C(Cl)Cl | 0.976 | 1.02 | 1 | 1.01 | 1.01 | 0.99 | 0.985 | 0.974 | 0.973 | 0.978 | 1 | 0.944 | 0.986 | 1.01 | 0.965 | 0.934 | 0.999 | 1.02 | 0.991 | 0.947 |
| COCCN(C(=O)CCl)c1c(C)cccc1C | 0.91 | 0.969 | 0.967 | 1.02 | 0.967 | 0.989 | 0.973 | 0.851 | 1 | 1.02 | 0.983 | 1 | 0.973 | 0.854 | 0.939 | 1.02 | 0.831 | 0.965 | 0.968 | 0.985 |
| Nc1nc(N)nc(NC2CC2)n1 | 0.99 | 0.989 | 1.02 | 1.01 | 1.04 | 1 | 0.991 | 1.01 | 1.02 | 0.999 | 1 | 0.982 | 0.986 | 1.04 | 1.04 | 0.877 | 0.959 | 1.04 | 1.03 | 1 |
| Clc1ccc(C2(Cn3cncn3)CC(Br)CO2)c(Cl)c1 (stereo not given) | 1.07 | 0.973 | 0.982 | 0.955 | 0.921 | 0.961 | 0.944 | 0.896 | 0.978 | 0.951 | 0.997 | 0.989 | 1 | 0.806 | 0.914 | 0.891 | 0.987 | 0.961 | 0.952 | 0.924 |
